The values below come from PubChem BioAssay (NCATS).

Records with an inconclusive call do not appear. Activity calls are given as the source filed them. Unless noted, calls come from the whole dose curve; as a rule, active = well fitted curve in either direction with a large enough effect (not every such curve was filed as active); inconclusive = small, poorly fitted or top-dose-only effect, or another doubt; inactive = flat fitted curve, though single readings scatter.

Experiment [1] concerns the target Lysosomal acid glucosylceramidase (Homo sapiens) (UniProt P04062). As to the kind of experiment: Glucocerebrosidase-p2 (AID 348; in the data active = potency below about 10 µM; note: potency is the fitted concentration of half-maximal effect). To be noted: purified GBA, blue fluorogenic substrate, 40 min. In a few lines: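 Compounds titrated from 0.6 nM upwards against 0.2 nM enzyme in pH 5.9 citric acid/KH2PO4, taurocholate, tween-20; blue fluorogenic substrate 80 uM, 40 min room temperature, stopped and read Ex 365/Em 440 for AC50.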

The nature of experiment [2]: AP1 Signaling Pathway (AID 357).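 Note: ME-180 reporter cells stimulated with EGF at its EC50 level; % is set by controls: 0 for no effect and ±100 for the full control effect.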 To be noted: ME-180 AP-1-bla reporter, EGF-induced, beta-lactamase ratio, 5 h; at 7.69 µM (top of the series) unless noted. In a few lines:
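Modulation of EGF-driven AP-1 transcription was assessed with a beta-lactamase reporter in ME-180 cells. Compound and EC50 EGF were co-incubated 5 hours at 37 °C before 2.5-hour CCF4 loading at room temperature and dual-emission reading.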

Experiment [3] can be described thus: NFAT Signaling Pathway (AID 444).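 Note: carbachol stimulus at about its EC50 of 1 µM final; % is set by controls: 0 for no effect and ±100 for the full control effect.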 The conditions noted are these: Jurkat NFAT-bla M1, carbachol, beta-lactamase ratio, 5 h; at 7.69 µM (top of the series) unless noted. In a few lines:
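Jurkat cells carrying an NFAT-driven β-lactamase reporter and co-transfected muscarinic M1 receptor were treated with compound plus carbachol (1 uM final, an EC50 level) for 5 h at 37 °C. CCF4 loading followed for 1 h at RT; 460/530 nm ratio gave %activity.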

Experiment [4] can be described thus: Stat Signaling Pathway (AID 446).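 Note: ME-180 cervical cancer cells given 40 pM IL-6 alongside compound; SIE-controlled beta-lactamase reporter measured as 460/530 nm FRET emission ratio; % is set by controls: 0 for no effect and ±100 for the full control effect.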 The conditions noted are these: ME-180 (cervical carcinoma) SIE beta-lactamase reporter, IL-6 stimulated, 5 h; at 7.69 µM (top of the series) unless noted. In a few lines: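 IL-6/STAT signaling read in ME-180 cells via an SIE beta-lactamase reporter. Stimulus was 40 pM IL-6 (its AC50) for 5 hrs, so both activation and inhibition register.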
Experiment [5] addresses Glucocorticoid receptor (Homo sapiens) (UniProt P04150). Briefly: GR-GFP Redistribution (AID 450;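 active = compounds whose dose series gives a full or clear partial fitted curve of increased nuclear translocation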; note: potency is the fitted concentration of half-maximal effect). The conditions noted are these: U2OS GR-GFP nuclear translocation, laser cytometry, 2 h.
Experiment [6] has the same target. Briefly: GR-EFC Redistribution (AID 451; calls by dose curve; note: potency is the fitted concentration of half-maximal effect). The conditions noted are these: CHO-K1 GR-EFC translocation, beta-gal luminescence, 2 h. Put shortly: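 CHO-K1 cells stably expressing nuclear-localized β-gal enzyme acceptor and GR fused C-terminally to the enzyme donor fragment; ligand-driven nuclear translocation restores β-gal by complementation. Compounds titrated up to 46 uM final, 2 h at 37 °C; luminescence read.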

For experiment [7], the target named is Mitogen-activated protein kinase 10 (Mus musculus) (UniProt Q61831). As to the kind of experiment: JNK3 AlphaScreen Assay (AID 530).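 Note: kinase came from lysate of stimulated human HepG2 cells; signal reports phosphorylation of biotinylated GST-cJun 1-79 at Ser73 with 10 µM ATP; % is set by controls: 0 for no effect and ±100 for the full control effect.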 The conditions noted are these: JNK3 lysate, c-Jun phosphorylation; series mostly up to 57.1 µM. Put shortly:
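Inhibitors reduce antibody binding to phosphorylated biotin-cJun, lowering AlphaScreen luminescence. Lysates from HepG2 cells pre-activated by IL-1beta plus TNF-alpha supplied JNK3; compounds were titrated.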
In general terms: Alpha assays give light when donor and acceptor beads are brought close together.

In experiment [8] the target is 3',5'-cyclic-AMP phosphodiesterase 4B (Homo sapiens) (UniProt Q07343). Briefly: qHTS Assay for Inhibitors of PDE-IV (AID 607; active = well fitted activation curve with a large enough effect in the main read-out, with a control signal flat, not every such curve was filed as active; note: % of control where 0% means no effect). The conditions noted are these: HEK293 ACTOne CNG channel cells, membrane potential fluorescence; series mostly up to 22.9 µM. In a few lines:
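Live HEK293 cells with a modified cyclic nucleotide-gated (CNG) channel report intracellular cAMP via membrane-potential dye fluorescence (ex 535/em 590 nm). Endogenous PDE-IV was targeted. Compounds were tested at up to 22.9 uM final; RO 20-1724 100 uM served as control.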
Background: qHTS replaces the single test concentration by a dilution series.

Experiment [9] can be described thus: qHTS Assay for Lipid Storage Modulators (AID 1519; calls by dose curve). To be noted: Drosophila S3 cells, BODIPY lipid droplet/cell ratio, laser cytometry, cells loaded with oleic acid; for activity change, negative = inhibition: at 57.5 µM (top of the series). Put shortly: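 Cells seeded at 5,000 per well were treated with compounds over a concentration series and loaded with oleic acid (400 uM, as added). Lipid droplet fluorescence (488 nm excitation, 500-530 nm channel) was read by laser-scanning cytometry and normalized to 20 uM Triacsin C.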

The target of experiment [10] is Dual specificity protein kinase CLK4 (Homo sapiens) (UniProt Q9HAZ1). Briefly: qHTS Assay for Inhibitors of CDC-like Kinase 4 (Kinase-Glo Assay) (AID 1770; active = well fitted curve in the direction sought with a large enough effect; an effect the other way counts as inactive or inconclusive; note: nearly all actives have a fitted effect of over 65% in size; note: potency is the fitted concentration of half-maximal effect). To be noted: recombinant Clk4, Kinase-Glo ATP depletion luminescence; series mostly up to 66.7 µM. In a few lines:
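Recombinant human Clk4 (25 nM) phosphorylated RS repeat peptide (100 uM) with 1 uM ATP in Tris pH 7.5/MgCl2/EGTA/DTT/Triton buffer for 4.5 h at room temperature. Residual ATP was quantified by Kinase-Glo luciferase luminescence.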

In experiment [11] the target is Ubiquitin carboxyl-terminal hydrolase 1 (Homo sapiens) (UniProt O94782). As to the kind of experiment: Inhibitors of USP1/UAF1: Pilot qHTS (AID 504865; active = well fitted curve in the direction sought with a large enough effect; an effect the other way counts as inactive or inconclusive;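 note: rhodamine fluorescence freed from ubiquitin-rhodamine substrate followed over time; top concentration of the series differs between compounds; % is set by controls: 0 for no effect and ±100 for the full control effect; nearly all actives have a fitted effect of over 35% in size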). The conditions noted are these: purified USP1/UAF1, Ub-rhodamine cleavage fluorescence; series mostly up to 54.9 µM. Put shortly:
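USP1/UAF1 complex (1nM) preincubated with compound 15 min at room temperature, then Ub-Rho substrate (150nM final) added. Fluorescence read kinetically at 480/540 nm, 6 reads every 60 seconds. Buffer: 50mM HEPES pH 7.8, 0.5mM EDTA, 0.1 mg/ml BSA, 1mM TCEP, 0.01% Tween-20.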

For experiment [12], the target named is Cytochrome P450 3A4 (Homo sapiens) (UniProt P08684). Briefly: qHTS Assay for Activators of Cytochrome P450 3A4 (AID 885; active = well fitted curve in the direction sought with a large enough effect; an effect the other way counts as inactive or inconclusive; note: nearly all actives have a fitted effect of over 65% in size). To be noted: recombinant CYP3A4, Luciferin-PPXE luminescence, 60 min; series mostly up to 57.1 µM. In a few lines:
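Quantitative HTS format: compounds preincubated with 20nM human CYP3A4 and Luciferin-PPXE substrate at KM, reaction started by NADPH regeneration, stopped after 60 min, luciferase luminescence read 20 min later.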

Experiment [13] addresses Cytochrome P450 1A2 (Homo sapiens) (UniProt P05177). As to the kind of experiment: p450-cyp1a2 (AID 410; calls by dose curve; note: potency is the fitted concentration of half-maximal effect). The conditions noted are these: recombinant CYP1A2, luciferin-ME demethylation, luminescence; series mostly up to 57 µM. In a few lines:
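Luminescent readout of luciferin formed from Luciferin-ME by human CYP1A2; data normalized against complete inhibition by 57 uM furafylline. Enzyme 20nM, substrate 100uM at Km, 100mM KPO4 buffer, 60 min reaction at room temperature.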

Setting [14] is: measured here: cell count channel max response.
Where [15] appears, read: measured here: lipid channel max response.

Dual specificity protein kinase CLK4 (Homo sapiens), sequence (Q9HAZ1 whole entry, looked up): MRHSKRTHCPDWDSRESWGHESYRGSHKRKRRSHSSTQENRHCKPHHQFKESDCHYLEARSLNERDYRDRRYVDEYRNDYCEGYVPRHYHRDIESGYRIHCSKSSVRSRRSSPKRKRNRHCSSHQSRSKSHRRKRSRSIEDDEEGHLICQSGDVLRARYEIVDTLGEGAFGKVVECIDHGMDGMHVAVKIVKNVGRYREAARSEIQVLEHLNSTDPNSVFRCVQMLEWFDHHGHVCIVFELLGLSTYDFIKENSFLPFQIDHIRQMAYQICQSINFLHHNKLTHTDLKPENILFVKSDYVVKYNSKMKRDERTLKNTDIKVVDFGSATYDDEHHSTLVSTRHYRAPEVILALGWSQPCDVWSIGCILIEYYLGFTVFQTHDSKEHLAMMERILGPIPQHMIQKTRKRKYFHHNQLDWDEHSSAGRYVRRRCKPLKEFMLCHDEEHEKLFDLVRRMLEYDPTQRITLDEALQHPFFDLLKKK
3',5'-cyclic-AMP phosphodiesterase 4B (Homo sapiens), sequence (Q07343 whole entry, looked up): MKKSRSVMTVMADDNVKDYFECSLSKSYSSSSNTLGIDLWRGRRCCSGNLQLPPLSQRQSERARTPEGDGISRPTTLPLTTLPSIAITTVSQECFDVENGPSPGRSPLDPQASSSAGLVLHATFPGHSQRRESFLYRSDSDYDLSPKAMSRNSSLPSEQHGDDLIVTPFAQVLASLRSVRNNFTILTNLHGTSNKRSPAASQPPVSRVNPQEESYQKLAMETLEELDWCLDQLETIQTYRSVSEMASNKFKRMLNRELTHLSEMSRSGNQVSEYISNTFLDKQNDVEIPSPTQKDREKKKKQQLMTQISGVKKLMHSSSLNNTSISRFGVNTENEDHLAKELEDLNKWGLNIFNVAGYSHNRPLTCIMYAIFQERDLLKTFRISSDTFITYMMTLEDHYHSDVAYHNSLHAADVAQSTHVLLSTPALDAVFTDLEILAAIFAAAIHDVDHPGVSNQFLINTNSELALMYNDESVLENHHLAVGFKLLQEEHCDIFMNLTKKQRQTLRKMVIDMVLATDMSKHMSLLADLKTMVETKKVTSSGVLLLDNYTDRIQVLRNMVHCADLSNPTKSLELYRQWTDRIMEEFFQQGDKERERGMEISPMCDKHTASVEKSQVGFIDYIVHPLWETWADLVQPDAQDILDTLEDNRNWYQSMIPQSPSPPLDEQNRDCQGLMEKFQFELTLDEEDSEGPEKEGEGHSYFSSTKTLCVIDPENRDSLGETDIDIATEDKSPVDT
Cytochrome P450 3A4 (Homo sapiens), sequence (P08684 whole entry, looked up): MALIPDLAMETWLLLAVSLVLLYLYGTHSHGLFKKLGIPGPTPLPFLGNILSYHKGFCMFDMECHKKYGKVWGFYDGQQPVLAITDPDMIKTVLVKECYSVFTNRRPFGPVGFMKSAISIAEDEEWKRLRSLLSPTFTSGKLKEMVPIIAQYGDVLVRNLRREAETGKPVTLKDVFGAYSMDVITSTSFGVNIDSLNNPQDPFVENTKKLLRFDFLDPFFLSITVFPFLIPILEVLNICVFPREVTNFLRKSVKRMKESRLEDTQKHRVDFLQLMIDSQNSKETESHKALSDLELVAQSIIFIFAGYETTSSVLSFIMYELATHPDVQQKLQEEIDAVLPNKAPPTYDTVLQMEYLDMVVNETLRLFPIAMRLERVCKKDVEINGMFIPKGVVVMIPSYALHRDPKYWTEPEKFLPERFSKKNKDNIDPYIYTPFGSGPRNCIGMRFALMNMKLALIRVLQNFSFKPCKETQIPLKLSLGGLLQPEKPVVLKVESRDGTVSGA
Ubiquitin carboxyl-terminal hydrolase 1 (Homo sapiens), sequence (O94782 whole entry, looked up): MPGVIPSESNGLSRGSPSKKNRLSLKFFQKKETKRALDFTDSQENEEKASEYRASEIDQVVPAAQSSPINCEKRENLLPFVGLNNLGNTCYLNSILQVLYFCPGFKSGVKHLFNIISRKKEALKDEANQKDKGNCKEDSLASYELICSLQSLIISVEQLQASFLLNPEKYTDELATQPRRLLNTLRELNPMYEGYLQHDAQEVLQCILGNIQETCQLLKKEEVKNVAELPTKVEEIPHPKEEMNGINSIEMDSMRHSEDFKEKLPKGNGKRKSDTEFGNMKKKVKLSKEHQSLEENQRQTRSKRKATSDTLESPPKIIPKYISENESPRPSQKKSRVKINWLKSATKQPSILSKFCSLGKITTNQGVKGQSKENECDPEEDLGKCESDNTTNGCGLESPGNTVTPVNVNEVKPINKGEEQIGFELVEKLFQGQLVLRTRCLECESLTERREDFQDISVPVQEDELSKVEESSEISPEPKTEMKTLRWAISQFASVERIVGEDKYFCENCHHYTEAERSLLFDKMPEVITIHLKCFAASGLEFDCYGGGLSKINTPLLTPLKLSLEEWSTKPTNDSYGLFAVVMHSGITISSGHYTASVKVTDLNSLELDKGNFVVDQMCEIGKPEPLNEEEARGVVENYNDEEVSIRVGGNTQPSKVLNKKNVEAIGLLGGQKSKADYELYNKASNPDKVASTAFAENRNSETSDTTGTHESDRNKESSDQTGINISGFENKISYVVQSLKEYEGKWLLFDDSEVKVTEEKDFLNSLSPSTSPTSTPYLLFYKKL
Lysosomal acid glucosylceramidase (Homo sapiens), sequence (P04062 whole entry, looked up): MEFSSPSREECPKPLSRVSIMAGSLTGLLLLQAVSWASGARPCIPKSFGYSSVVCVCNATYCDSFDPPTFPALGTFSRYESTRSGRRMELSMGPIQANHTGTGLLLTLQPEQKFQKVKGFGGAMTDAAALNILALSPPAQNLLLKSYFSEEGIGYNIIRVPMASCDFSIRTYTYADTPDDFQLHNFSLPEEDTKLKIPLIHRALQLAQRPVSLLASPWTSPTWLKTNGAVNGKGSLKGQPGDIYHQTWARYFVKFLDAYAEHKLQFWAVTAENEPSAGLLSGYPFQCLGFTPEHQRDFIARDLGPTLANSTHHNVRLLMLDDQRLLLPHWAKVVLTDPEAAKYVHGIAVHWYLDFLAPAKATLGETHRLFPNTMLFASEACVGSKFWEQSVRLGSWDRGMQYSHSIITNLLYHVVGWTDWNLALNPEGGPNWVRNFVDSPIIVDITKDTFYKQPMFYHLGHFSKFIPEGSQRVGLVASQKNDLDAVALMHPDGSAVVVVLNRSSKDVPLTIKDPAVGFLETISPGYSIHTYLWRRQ
Glucocorticoid receptor (Homo sapiens), sequence (P04150 whole entry, looked up, the tested form may be a part): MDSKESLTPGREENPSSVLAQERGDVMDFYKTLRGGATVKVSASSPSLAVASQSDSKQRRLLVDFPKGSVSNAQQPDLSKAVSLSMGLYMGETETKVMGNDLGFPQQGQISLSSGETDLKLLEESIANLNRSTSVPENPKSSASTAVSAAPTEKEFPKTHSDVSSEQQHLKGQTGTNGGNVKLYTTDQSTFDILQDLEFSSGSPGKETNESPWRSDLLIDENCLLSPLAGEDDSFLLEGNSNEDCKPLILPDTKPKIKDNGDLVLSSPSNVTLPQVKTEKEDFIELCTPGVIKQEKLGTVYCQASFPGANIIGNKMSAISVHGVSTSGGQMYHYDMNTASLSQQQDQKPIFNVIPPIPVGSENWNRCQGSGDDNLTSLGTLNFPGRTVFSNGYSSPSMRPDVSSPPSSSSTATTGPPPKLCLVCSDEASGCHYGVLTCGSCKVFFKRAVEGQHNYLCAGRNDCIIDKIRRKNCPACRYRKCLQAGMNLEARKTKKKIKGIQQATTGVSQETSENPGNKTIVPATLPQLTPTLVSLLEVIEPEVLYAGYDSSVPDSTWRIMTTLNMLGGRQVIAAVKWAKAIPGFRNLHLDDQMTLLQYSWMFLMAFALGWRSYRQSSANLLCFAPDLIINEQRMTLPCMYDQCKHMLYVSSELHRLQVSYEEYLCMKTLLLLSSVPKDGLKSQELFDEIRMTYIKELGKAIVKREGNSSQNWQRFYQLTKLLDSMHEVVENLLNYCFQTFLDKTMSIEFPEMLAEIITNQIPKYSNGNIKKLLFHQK
Cytochrome P450 1A2 (Homo sapiens), sequence (P05177 whole entry, looked up): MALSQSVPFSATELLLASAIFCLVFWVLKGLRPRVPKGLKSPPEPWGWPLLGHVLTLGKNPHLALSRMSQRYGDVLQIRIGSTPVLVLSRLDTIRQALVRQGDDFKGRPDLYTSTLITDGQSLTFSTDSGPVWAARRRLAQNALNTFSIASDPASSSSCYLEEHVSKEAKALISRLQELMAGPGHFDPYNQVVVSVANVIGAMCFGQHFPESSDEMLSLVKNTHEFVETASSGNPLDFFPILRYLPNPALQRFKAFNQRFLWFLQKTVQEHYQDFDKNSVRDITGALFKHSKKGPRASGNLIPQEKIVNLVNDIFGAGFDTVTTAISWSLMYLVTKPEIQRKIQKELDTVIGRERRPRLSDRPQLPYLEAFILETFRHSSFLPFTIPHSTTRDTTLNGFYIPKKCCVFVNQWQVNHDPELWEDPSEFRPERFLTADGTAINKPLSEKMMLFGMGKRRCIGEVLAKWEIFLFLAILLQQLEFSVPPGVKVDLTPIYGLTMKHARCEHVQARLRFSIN

In the case of `COc1ccc(-n2c(=O)c(-c3ccc(F)cc3)nc3cnc(N4CCNCC4)nc32)cc1`, the values for the Potency in experiment [1], in [5] and in experiment [6] were > 11.4 µM (inactive), > 9.22 µM (inactive) and > 46 µM (inactive), respectively. Besides, the activity change, negative = inhibition was -1.98% (inactive) in experiment [2], 27.8% (inactive) in [3] and 0.369% (inactive) in [9]. The activity, negative = inhibition in experiment [4] was 9.23% (inactive). Further, the Potency result in experiment [7], in [8], in experiment [10] and in experiment [11] was “inactive” each time. Besides, the max response in experiment [9] (setting [14]) is 11.2%; in experiment [9] (setting [15]), 12.6%.

For the compound `Cn1c(=O)c(-c2ccc(F)cc2)nc2cnc(OCc3ccccc3)nc21`, the Potency in experiment [1] was > 11.4 µM (inactive); in experiment [5] it was > 9.22 µM (inactive); in experiment [6] it was > 46 µM (inactive). The figures for the activity change, negative = inhibition in [2], in experiment [3] and in [9] were 14.6% (inactive), 19.9% (inactive) and 5.66% (inactive), respectively. Also, the activity, negative = inhibition in [4] was -11.9% (inactive). Besides, the Potency entry in [7], in experiment [8], in experiment [10] and in [11] was “inactive” throughout. The max response amounted to 7.28% in experiment [9] (setting [14]) and 10.2% in experiment [9] (setting [15]).

Turning to `Cc1nc2cnc(N3CCN(C)CC3)nc2n(C[C@H]2CCCO2)c1=O`, the Potency in [1] was > 11.4 µM (inactive); in [5], > 9.22 µM (inactive); in [6], > 46 µM (inactive). The activity change, negative = inhibition in experiment [2] is -19.6% (inactive); in experiment [3], -3.95% (inactive); in experiment [9], 2.98% (inactive). Besides, in experiment [4], the activity, negative = inhibition was -13% (inactive). Also, the Potency entry in experiment [7], in experiment [10] and in experiment [11] was “inactive” in each case. The values for the max response in [9] (setting [14]) and in [9] (setting [15]) were 2.4% and 4.31%, respectively.

For `COCCn1c(=O)c(-c2cccs2)nc2cnc(N3CCN(C)CC3)nc21`, the results for the Potency in [1], in [5] and in [6] were > 11.4 µM (inactive), > 9.22 µM (inactive) and > 46 µM (inactive), respectively. The activity, negative = inhibition in [4] was 12% (inactive). The Potency entry in experiment [7], in [8], in [12], in experiment [10] and in [11] was “inactive” in each case. The activity change, negative = inhibition in experiment [9] is 1.3% (inactive). Moreover, the figures for the max response in [9] (setting [14]) and in experiment [9] (setting [15]) were 18.6% and 19.9%, respectively.

For the compound `CN1CCN(c2ncnc3ccc(-c4ccoc4)cc23)CC1`, the Potency in experiment [1] was > 11.4 µM (inactive); in [5] it was > 46 µM (inactive); in [6], > 46 µM (inactive); in experiment [10], 0.631 µM (active). For the same compound, the activity change, negative = inhibition in [2] was -22.9% (inactive); in experiment [3] it was -23.1% (inactive); in [9], 2.55% (inactive). In addition, in experiment [4], the activity, negative = inhibition is -0.925% (inactive). For the same compound, the Potency entry in experiment [7] and in experiment [11] was “inactive” each time. Also, the figures for the max response in [9] (setting [14]) and in experiment [9] (setting [15]) were 12.5% and 2.82%, respectively.

Take `CN(C)C(=O)c1ccc(-c2ccc3ncnc(NCc4cccs4)c3c2)cc1`: the Potency in [1] was > 11.4 µM (inactive); in [13] it was 15.8 µM (active); in [5], > 46 µM (inactive); in experiment [6] it was > 46 µM (inactive); in experiment [10], 12.6 µM (active). Further, the activity change, negative = inhibition was -29.4% (inactive) in experiment [2], 17.3% (inactive) in experiment [3] and 6.27% (inactive) in experiment [9]. Moreover, the activity, negative = inhibition in [4] was -7.67% (inactive). Further, the Potency result in [7], in [12] and in experiment [11] was “inactive” in each case. In addition, the max response in [9] (setting [14]) is 5.7%; in [9] (setting [15]), 12.3%.

With `COc1cccc(Nc2ncc3ncc(=O)n(C)c3n2)c1`, the Potency is > 11.4 µM (inactive) in experiment [1]; 1.58 µM (active) in experiment [13]; > 9.22 µM (inactive) in [5]; > 46 µM (inactive) in experiment [6]; 0.891 µM (active) in experiment [10]. In addition, the results for the activity change, negative = inhibition in [3] and in [9] were 0.44% (inactive) and 4.86% (inactive), respectively. Moreover, the activity, negative = inhibition in experiment [4] is -17.5% (inactive). The Potency entry in experiment [8], in experiment [12] and in experiment [11] was “inactive” throughout. Also, the max response in [9] (setting [14]) was 11.1%; in experiment [9] (setting [15]), 14.9%.

For `CN1CCN(c2ncc3nc(-c4ccccc4)c(=O)n(C4CC4)c3n2)CC1`, the Potency in experiment [1] is > 11.4 µM (inactive); in experiment [5] it was > 9.22 µM (inactive); in experiment [6], > 46 µM (inactive). Moreover, the activity change, negative = inhibition in experiment [3] is 30% (inactive); in experiment [9] it was 4.04% (inactive). Also, the Potency result in experiment [7], in [8], in experiment [10] and in experiment [11] was “inactive” each time. Further, the max response in experiment [9] (setting [14]) was 24.3%; in experiment [9] (setting [15]), 27.3%.
